# PubChem BioAssay (Tox21)
# Inconclusive results are not listed. A call without a number means that no potency is given here. A number with no mark means an inactive call. Calls of active or inactive are those of the source. Calls follow the shape of the dose curve; as a rule, active = well fitted curve in the direction sought with a large enough effect in the repeat runs; inconclusive = weak or mixed curves; inactive = no such curve, though single readings can be large; an effect the other way counts as inactive or inconclusive.
# Tests used:
# [1] = target: Cytochrome P450 2D6 (Homo sapiens) (UniProt P10635); test: Cytochrome P450 Family 2 Subfamily D Member 6 (CYP2D6) small molecule antagonists: luciferase reporter qHTS assay (AID 1671196); settings: P450-Glo CYP2D6 enzyme assay, luciferin luminescence, 1 h; series mostly up to 115 µM; also: nearly all actives have a fitted effect of over 50% in size
# Sequence of Cytochrome P450 2D6 (Homo sapiens) (P10635 whole entry, looked up): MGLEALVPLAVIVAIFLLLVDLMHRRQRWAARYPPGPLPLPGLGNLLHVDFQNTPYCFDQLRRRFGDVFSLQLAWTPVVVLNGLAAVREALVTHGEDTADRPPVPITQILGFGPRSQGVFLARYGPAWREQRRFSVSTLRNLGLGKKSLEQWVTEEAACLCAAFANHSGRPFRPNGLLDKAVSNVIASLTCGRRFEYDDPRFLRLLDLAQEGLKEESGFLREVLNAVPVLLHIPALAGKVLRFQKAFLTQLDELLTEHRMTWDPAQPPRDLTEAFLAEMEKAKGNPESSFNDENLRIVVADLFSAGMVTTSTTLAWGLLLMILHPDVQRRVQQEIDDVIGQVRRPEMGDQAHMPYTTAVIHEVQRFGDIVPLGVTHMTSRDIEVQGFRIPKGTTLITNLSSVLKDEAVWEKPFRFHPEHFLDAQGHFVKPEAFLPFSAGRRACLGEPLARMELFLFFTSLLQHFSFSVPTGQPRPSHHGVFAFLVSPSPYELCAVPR
# Method in brief: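 Quantitative HTS of Tox21 chemicals against CYP2D6 using a luminescent proluciferin substrate. After NADPH addition, 1 h room-temperature reaction; luminescence recorded 20 min post detection reagent.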
# [2] = target: Cytochrome P450 2C9 (Homo sapiens) (UniProt P11712); test: Cytochrome P450 Family 2 Subfamily C Member 9 (CYP2C9) small molecule antagonists: luciferase reporter qHTS assay (AID 1671198); settings: P450-Glo CYP2C9 enzyme assay, luciferin luminescence; series mostly up to 115 µM; also: nearly all actives have a fitted effect of over 50% in size
# Sequence of Cytochrome P450 2C9 (Homo sapiens) (P11712 whole entry, looked up): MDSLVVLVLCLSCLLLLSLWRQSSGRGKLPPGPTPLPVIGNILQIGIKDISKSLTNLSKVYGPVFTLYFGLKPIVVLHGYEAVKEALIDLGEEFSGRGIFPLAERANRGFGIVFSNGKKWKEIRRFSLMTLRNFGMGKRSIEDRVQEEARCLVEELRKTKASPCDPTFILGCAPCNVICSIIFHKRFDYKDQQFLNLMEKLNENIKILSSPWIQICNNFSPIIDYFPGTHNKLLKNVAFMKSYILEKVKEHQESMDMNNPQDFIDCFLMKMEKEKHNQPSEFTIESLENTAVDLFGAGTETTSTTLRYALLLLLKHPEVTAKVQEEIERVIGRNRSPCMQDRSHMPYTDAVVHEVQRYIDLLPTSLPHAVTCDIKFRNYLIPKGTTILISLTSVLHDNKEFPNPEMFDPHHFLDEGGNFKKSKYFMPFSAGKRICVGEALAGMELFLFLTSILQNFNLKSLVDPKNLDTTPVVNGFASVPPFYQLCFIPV
# Method in brief: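 P450-Glo proluciferin substrate with CYP2C9 enzyme; 10 min RT preincubation, then NADPH regeneration 1 h at 37C; luciferin detection reagent 20 min RT, luminescence in relative luminescence units.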
# [3] = target: Cytochrome P450 1A2 (Homo sapiens) (UniProt P05177); test: Cytochrome P450 Family 1 Subfamily A Member 2 (CYP1A2) small molecule antagonists: luciferase reporter qHTS assay (AID 1671199); settings: P450-Glo CYP1A2 enzyme, luciferin luminescence, 1 h; series mostly up to 53 µM; also: nearly all actives have a fitted effect of over 50% in size
# Sequence of Cytochrome P450 1A2 (Homo sapiens) (P05177 whole entry, looked up): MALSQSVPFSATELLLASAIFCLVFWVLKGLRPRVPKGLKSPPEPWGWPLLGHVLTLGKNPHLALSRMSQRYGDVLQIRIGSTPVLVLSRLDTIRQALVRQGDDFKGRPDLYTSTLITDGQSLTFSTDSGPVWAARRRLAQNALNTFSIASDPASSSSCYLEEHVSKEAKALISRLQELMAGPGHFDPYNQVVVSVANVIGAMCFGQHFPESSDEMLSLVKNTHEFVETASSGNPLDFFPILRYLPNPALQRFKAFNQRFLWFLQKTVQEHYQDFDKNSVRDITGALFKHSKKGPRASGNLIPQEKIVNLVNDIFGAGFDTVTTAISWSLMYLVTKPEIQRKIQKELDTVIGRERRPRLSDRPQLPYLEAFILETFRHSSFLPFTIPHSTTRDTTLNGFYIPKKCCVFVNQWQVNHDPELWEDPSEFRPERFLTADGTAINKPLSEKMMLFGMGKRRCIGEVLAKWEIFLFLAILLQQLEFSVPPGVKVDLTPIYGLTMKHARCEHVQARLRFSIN
# Method in brief: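 Quantitative high-throughput format using the P450-Glo CYP1A2 system. Reaction initiated by NADPH regeneration solution, 1 h at room temperature, then stopped with detection reagent; luminescence measured 20 min later.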
# [4] = target: Voltage-gated inwardly rectifying potassium channel KCNH2 (Homo sapiens) (UniProt Q12809); test: Human Ether-a-go-go-Related Gene (hERG) channel small molecule antagonists: fluorescence cell-based qHTS assay (AID 1671200); settings: hERG-U2OS cells, FluxOR thallium flux fluorescence; series mostly up to 76.8 µM; also: nearly all actives have a fitted effect of over 50% in size;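 as to activity change, negative = inhibition: hERG-expressing U2OS cells given a thallium stimulus after FluxOR II dye loading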
# Sequence of Voltage-gated inwardly rectifying potassium channel KCNH2 (Homo sapiens) (Q12809 whole entry, looked up): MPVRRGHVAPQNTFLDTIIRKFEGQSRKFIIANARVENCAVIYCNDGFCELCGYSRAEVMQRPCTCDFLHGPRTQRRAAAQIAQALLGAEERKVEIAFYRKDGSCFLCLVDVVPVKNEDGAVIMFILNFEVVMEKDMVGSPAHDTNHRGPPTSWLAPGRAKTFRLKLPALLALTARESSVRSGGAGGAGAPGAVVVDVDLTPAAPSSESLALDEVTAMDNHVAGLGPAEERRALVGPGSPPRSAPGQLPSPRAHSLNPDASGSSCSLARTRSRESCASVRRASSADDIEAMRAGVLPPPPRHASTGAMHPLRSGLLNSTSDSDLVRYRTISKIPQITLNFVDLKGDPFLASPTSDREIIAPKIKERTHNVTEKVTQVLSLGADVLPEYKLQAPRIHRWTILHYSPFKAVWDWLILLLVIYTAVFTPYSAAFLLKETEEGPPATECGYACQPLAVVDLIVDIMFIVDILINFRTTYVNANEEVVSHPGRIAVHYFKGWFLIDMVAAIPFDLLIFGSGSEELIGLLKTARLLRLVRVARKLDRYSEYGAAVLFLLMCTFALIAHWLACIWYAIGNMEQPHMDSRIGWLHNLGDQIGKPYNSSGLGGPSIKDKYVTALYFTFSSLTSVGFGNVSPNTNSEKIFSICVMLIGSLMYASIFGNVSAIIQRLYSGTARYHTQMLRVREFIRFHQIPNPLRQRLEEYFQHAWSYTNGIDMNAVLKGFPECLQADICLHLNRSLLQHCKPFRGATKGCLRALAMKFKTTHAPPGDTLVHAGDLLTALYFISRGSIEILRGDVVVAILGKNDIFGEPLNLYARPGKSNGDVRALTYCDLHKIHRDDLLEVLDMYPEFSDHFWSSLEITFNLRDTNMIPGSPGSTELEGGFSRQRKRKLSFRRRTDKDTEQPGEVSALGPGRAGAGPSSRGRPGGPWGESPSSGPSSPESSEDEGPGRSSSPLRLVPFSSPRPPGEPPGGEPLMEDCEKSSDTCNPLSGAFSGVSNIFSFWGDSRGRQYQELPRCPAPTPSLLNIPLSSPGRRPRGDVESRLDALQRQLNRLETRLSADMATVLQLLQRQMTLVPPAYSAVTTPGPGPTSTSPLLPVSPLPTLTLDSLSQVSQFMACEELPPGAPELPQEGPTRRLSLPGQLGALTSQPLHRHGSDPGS
# Method in brief: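 In this thallium-flux screen, overnight-cultured U2OS cells bearing the channel are dye-loaded in darkness for an hour, rested 10 min at room temperature, and then monitored kinetically at 480/540 nm for two minutes post-stimulus.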
# [5] = target: Cytochrome P450 3A4 (Homo sapiens) (UniProt P08684); test: Cytochrome P450 Family 3 Subfamily A Member 4 (CYP3A4) small molecule antagonists: luciferase reporter qHTS assay (AID 1671201); settings: P450-Glo CYP3A4 enzyme, luciferin luminescence, 1 h; series mostly up to 115 µM; also: nearly all actives have a fitted effect of over 50% in size
# Sequence of Cytochrome P450 3A4 (Homo sapiens) (P08684 whole entry, looked up): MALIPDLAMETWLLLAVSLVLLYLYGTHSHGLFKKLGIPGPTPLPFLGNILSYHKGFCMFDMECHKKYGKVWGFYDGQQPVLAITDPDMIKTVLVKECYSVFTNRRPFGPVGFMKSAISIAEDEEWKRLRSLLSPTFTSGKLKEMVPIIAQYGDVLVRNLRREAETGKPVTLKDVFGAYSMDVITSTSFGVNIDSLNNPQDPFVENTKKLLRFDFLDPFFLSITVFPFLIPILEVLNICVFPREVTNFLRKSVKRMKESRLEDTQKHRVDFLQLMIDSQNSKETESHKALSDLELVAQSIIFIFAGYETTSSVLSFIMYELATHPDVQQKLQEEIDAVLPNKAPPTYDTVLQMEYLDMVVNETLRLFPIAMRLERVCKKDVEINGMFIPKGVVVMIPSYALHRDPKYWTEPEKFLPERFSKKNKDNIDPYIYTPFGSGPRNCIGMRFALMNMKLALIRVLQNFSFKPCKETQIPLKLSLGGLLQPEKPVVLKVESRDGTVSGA
# Method in brief: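 CYP3A4 activity was followed with a P450-Glo proluciferin substrate. Test compounds in DMSO were preincubated 10 min; NADPH regeneration then ran 1 h, and light output was read 20 min after detection reagent.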
# [6] = target: Cytochrome P450 2C19 (Homo sapiens) (UniProt P33261); test: Cytochrome P450 Family 2 Subfamily C Member 19 (CYP2C19) small molecule antagonists: luciferase reporter qHTS assay (AID 1671197); settings: P450-Glo CYP2C19 enzyme, luciferin luminescence, 1 h; series mostly up to 115 µM; also: nearly all actives have a fitted effect of over 65% in size
# Sequence of Cytochrome P450 2C19 (Homo sapiens) (P33261 whole entry, looked up): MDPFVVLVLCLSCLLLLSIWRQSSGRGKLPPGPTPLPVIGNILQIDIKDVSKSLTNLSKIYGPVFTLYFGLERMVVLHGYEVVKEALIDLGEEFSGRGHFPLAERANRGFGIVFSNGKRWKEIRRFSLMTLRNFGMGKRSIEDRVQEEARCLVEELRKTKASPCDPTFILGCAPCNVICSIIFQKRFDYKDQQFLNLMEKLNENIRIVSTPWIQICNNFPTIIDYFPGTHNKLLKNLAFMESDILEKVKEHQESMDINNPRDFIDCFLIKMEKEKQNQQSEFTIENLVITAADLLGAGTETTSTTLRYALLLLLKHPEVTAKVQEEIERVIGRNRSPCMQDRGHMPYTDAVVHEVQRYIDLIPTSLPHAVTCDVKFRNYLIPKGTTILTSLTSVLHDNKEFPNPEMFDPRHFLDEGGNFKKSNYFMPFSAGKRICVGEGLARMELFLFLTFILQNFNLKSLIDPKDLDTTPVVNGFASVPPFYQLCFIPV
# Method in brief: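 Luminescent readout of CYP2C19 activity: luciferin product detected 20 min after adding detection reagent. Before that, compound and enzyme-substrate mix preincubated 10 min at room temperature; NADPH-regenerating system started a 1 h, 37C reaction. Ketoconazole as positive control.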
# Potency is read from the fitted curve at half-maximal effect.
smiles,measurement,setting,value
CCCCCCCCCCCl,Potency,[1],inactive
same,Potency,[2],inactive
same,Potency,[3],32.2 µM (active)
same,Potency,[4],inactive
same,Potency,[5],inactive
Nc1[nH]c(=O)ncc1F,Potency,[1],inactive
same,Potency,[2],inactive
same,Potency,[3],inactive
same,Potency,[4],inactive
same,Potency,[5],inactive
CCn1c(=O)c2c(nc(/C=C/c3ccc(OC)c(OC)c3)n2C)n(CC)c1=O,Potency,[1],inactive
same,Potency,[3],inactive
same,Potency,[4],inactive
C[C@H]1O[C@@H](n2cc(F)c(=O)[nH]c2=O)[C@H](O)[C@@H]1O,Potency,[1],inactive
same,Potency,[2],inactive
same,Potency,[3],inactive
same,Potency,[4],inactive
same,Potency,[5],inactive
CCCCCC[C@@H](CCC)C(=O)O,Potency,[1],inactive
same,Potency,[2],34.7 µM (active)
same,Potency,[3],inactive
same,Potency,[5],inactive
CN(C)CCOC(c1ccc(Cl)cc1)c1ccccn1 (configuration not stated),Potency,[1],13.8 µM (active)
same,Potency,[2],inactive
same,Potency,[4],inactive
C=C(C)C(=O)NCCC[N+](C)(C)C,Potency,[1],inactive
same,Potency,[2],inactive
same,Potency,[4],inactive
same,Potency,[5],inactive
O=[N+]([O-])c1ccc(Oc2ccc([N+](=O)[O-])cc2)cc1,Potency,[1],inactive
same,Potency,[3],inactive
same,Potency,[4],39.8 µM (active)
same,Potency,[5],inactive
Nc1cc(C(Cl)=C(Cl)Cl)c(S(N)(=O)=O)cc1S(N)(=O)=O,Potency,[1],inactive
same,Potency,[3],inactive
same,Potency,[4],inactive
NC(=O)CCCCC1CCSS1 (configuration not stated),Potency,[1],inactive
same,Potency,[2],inactive
same,Potency,[3],inactive
same,Potency,[4],inactive
same,Potency,[5],inactive
Nc1ccc2cc(S(=O)(=O)O)ccc2c1,Potency,[1],39.9 µM (active)
same,Potency,[2],50.2 µM (active)
same,Potency,[4],inactive
same,Potency,[5],inactive
CCc1cc(S(=O)(=O)O)c2cc(C(C)C)cccc1-2,Potency,[1],inactive
same,Potency,[3],inactive
same,Potency,[4],inactive
same,Potency,[5],inactive
CC(=O)c1ccc(C)cc1,Potency,[1],inactive
same,Potency,[2],inactive
same,Potency,[3],inactive
same,Potency,[5],inactive
CCN(CC)S(=O)(=O)c1ccc(C(=O)O)cc1,Potency,[1],38.9 µM (active)
same,Potency,[3],inactive
same,Potency,[4],inactive
same,Potency,[5],inactive
CC(C)(C)C(=O)/C=C/c1ccc(Cl)cc1,Potency,[1],inactive
same,Potency,[2],63.3 µM (active)
same,Potency,[3],22.4 µM (active)
same,Potency,[5],inactive
NCCN1CCNC1=O,Potency,[6],inactive
same,Potency,[2],inactive
same,Potency,[3],inactive
same,Potency,[4],inactive
same,Potency,[5],inactive
[O-][N+](=Nc1ccccc1)c1ccccc1,Potency,[6],63.3 µM (active)
same,Potency,[3],5.64 µM (active)
same,Potency,[4],inactive
same,Potency,[5],inactive
Cc1ccc(N)cc1[N+](=O)[O-],Potency,[6],inactive
same,Potency,[2],35.8 µM (active)
same,Potency,[3],8.02 µM (active)
same,Potency,[4],inactive
same,Potency,[5],40.2 µM (active)
CCCC(C)CO (configuration not stated),Potency,[6],inactive
same,Potency,[2],inactive
same,Potency,[3],35.6 µM (active)
same,Potency,[4],inactive
same,Potency,[5],inactive
CO[Si](OC)(OC)OC,Potency,[6],inactive
same,Potency,[2],inactive
same,Potency,[3],31 µM (active)
same,Potency,[4],inactive
same,Potency,[5],inactive
CC(C)CCCC(C)CCCC(C)CCCCC(C)CCCC(C)CCCC(C)C (configuration not stated),Potency,[6],inactive
same,Potency,[2],inactive
same,Potency,[3],inactive
same,Potency,[4],inactive
same,Potency,[5],inactive
NC(=S)Nc1cccc2ccccc12,"activity change, negative = inhibition",[6],-10% [at 10.5 µM]
same,"activity change, negative = inhibition",[2],-2.82% [at 10.5 µM]
same,"activity change, negative = inhibition",[3],-26.4% [at 10.5 µM]
same,"activity change, negative = inhibition",[4],1.12% [at 6.97 µM]
same,"activity change, negative = inhibition",[5],1.29% [at 10.5 µM]
CCOC(=O)Nc1ccc2c(c1)N(C(=O)CCN1CCOCC1)c1ccccc1S2,Potency,[6],7.76 µM (active)
same,Potency,[2],15.5 µM (active)
same,Potency,[3],inactive
CCCC(C)C(=O)O (configuration not stated),Potency,[6],34.2 µM (active)
same,Potency,[2],54.1 µM (active)
same,Potency,[3],68.2 µM (active)
same,Potency,[4],inactive
Oc1ccc2c(c1)OC[C@@H](N1CCC(O)(c3ccc(F)cc3)CC1)[C@H]2O,Potency,[6],3.89 µM (active)
same,Potency,[2],13.8 µM (active)
same,Potency,[3],7.76 µM (active)
same,Potency,[4],inactive
same,Potency,[5],inactive
CC(C)(C)N(CCO)CCO,Potency,[6],inactive
same,Potency,[2],inactive
same,Potency,[4],inactive
same,Potency,[5],inactive
Cc1nccn1CC1CCc2c(c3ccccc3n2C)C1=O (configuration not stated),Potency,[6],inactive
same,Potency,[2],inactive
O=S(=O)(c1cccc2cnccc12)N1CCCNCC1,Potency,[6],inactive
same,Potency,[3],inactive
same,Potency,[4],inactive
COC(C(=O)O)c1ccccc1 (configuration not stated),Potency,[6],inactive
same,Potency,[2],inactive
same,Potency,[3],inactive
same,Potency,[5],inactive
Cc1ccccc1C(=O)O,Potency,[6],inactive
same,Potency,[2],inactive
same,Potency,[3],inactive
same,Potency,[4],inactive
same,Potency,[5],inactive
CC(=O)NC(Cc1ccccc1)C(=O)O (configuration not stated),Potency,[6],inactive
same,Potency,[2],inactive
same,Potency,[3],inactive
same,Potency,[4],inactive
same,Potency,[5],inactive
CCCCc1ccc(N)cc1,Potency,[6],39.9 µM (active)
same,Potency,[2],44.8 µM (active)
same,Potency,[3],35.6 µM (active)
same,Potency,[4],inactive
CCOC(=O)[C@H](CCc1ccccc1)N[C@@H](C)C(=O)N1CCC[C@H]1C(=O)O,Potency,[6],inactive
same,Potency,[3],inactive
same,Potency,[4],inactive
CCC(C(=O)NC(N)=O)c1ccccc1 (configuration not stated),Potency,[6],79.6 µM (active)
same,Potency,[2],inactive
same,Potency,[3],28.3 µM (active)
same,Potency,[4],inactive
same,Potency,[5],inactive
O=C(CCOCCOCCOCCOCCC(=O)Nc1c(I)cc(I)c(C(=O)O)c1I)Nc1c(I)cc(I)c(C(=O)O)c1I,Potency,[6],inactive
same,Potency,[2],inactive
same,Potency,[3],inactive
same,Potency,[4],inactive
same,Potency,[5],inactive
